The source of these data is PubChem BioAssay (NCATS).

The target of test [1] is Atrial natriuretic peptide receptor 1 (Homo sapiens) (UniProt P16066). As to the kind of experiment: Natriuretic polypeptide receptor (hNpr1) antagonism - Pilot screen (AID 1347049; calls by dose curve;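 further: agonist-evoked cGMP luminescence read 20 min after hNppA addition; series mostly up to about 58 µM; on the % scale 0 is the no-effect control and ±100 the full control effect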). A digest of the protocol:
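HEK293 cells co-expressing hNpr1 and the GloSensor pGS-40F cGMP luciferase sensor were preloaded with 2% GloSensor reagent for 2 h. Compounds were added for 30 min at room temperature, then cells were stimulated with 0.1 nM hNppA for 20 min before luminescence readout.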

The target of test [2] is Atrial natriuretic peptide receptor 2 (Homo sapiens) (UniProt P20594). In words: Natriuretic polypeptide receptor (hNpr2) antagonism - Pilot subtype selectivity assay (AID 1347050; calls by dose curve; further: on the % scale 0 is the no-effect control and ±100 the full control effect). A digest of the protocol: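 cGMP-sensor HEK293/hNpr2 cells; 2% GloSensor reagent 2 h RT; compounds 30 min; baseline luminescence read; 1 nM hNppC agonist 20 min RT; final luminescence read by CCD camera. Antagonism = reduced post-agonist signal.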
Chain of Atrial natriuretic peptide receptor 2 (Homo sapiens) (P20594 whole entry, looked up): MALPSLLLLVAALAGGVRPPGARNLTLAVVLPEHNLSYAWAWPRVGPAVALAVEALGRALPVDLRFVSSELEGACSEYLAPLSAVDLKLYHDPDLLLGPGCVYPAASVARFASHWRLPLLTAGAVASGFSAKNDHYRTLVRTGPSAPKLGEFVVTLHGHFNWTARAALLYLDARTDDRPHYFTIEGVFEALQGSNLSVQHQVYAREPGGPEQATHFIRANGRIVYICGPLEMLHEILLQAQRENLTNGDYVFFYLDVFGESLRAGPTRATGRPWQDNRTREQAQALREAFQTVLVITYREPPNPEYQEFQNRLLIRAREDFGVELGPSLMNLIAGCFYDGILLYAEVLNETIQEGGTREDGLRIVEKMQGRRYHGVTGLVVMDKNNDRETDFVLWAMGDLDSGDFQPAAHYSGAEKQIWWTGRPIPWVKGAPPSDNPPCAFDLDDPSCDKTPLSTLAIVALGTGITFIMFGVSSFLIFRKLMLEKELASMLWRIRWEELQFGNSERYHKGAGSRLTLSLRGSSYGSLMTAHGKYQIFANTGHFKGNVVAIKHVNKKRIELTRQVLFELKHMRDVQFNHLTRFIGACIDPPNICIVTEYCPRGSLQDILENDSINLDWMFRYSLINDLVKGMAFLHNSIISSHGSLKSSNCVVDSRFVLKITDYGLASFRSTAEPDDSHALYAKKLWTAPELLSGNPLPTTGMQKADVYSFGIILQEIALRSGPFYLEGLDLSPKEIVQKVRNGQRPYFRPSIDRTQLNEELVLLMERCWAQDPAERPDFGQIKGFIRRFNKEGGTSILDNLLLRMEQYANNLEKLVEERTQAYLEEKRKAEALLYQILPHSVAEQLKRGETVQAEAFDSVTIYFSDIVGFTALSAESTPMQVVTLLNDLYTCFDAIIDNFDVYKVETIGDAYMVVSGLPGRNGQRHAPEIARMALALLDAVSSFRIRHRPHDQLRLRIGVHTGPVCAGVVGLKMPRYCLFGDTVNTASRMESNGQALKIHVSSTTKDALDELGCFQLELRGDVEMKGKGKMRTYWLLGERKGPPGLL

Test [3] in a line: NS1 protein of Zika virus - qHTS assay to identify small molecule inhibitors in human HEK 293 cells (AID 1347053).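 Further: series mostly up to about 46 µM; plate controls were infected untreated cells for no effect and uninfected cells for full effect; nearly all actives have a fitted effect of over 55% in size.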 In a few lines:
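Inhibition of NS1 expression was scored in HEK 293 cells given compound 1 h ahead of MR766 virus (MOI = 0.5). Following 24 h at 37 C, two anti-NS1 antibodies generated a TR-FRET signal, scaled between uninfected and infected controls.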
(In qHTS, concentration-response curves come from the screen itself.)

Test [4] concerns the target T1, Tyrosine-protein phosphatase non-receptor type substrate 1 (Homo sapiens) + Leukocyte surface antigen CD47 (Homo sapiens) (UniProt P78324+Q08722). As to the kind of experiment: CD47-SIRPalpha protein protein interaction - LANCE assay qHTS validation (AID 1347057; active means well fitted curve in the direction sought with a large enough effect in the signal ratio, with a control signal flat, not every such curve was filed as active; the % refers to the signal ratio; further: series mostly up to about 38 µM; 0% is about no effect). A digest of the protocol:
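First, His-tagged CD47 and Eu-labelled anti-His antibody met the compound for 30 min; next, site-specifically biotinylated SIRPalpha was added for 30 min; finally streptavidin-APC was added before reading the TR-FRET ratio.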
For orientation: TR-FRET usually uses a lanthanide donor and a delayed reading to cut background.

Test [5] addresses T1, Tyrosine-protein phosphatase non-receptor type substrate 1 (Homo sapiens) + Leukocyte surface antigen CD47 (Homo sapiens). As to the kind of experiment: CD47-SIRPalpha protein protein interaction - HTRF assay qHTS validation (AID 1347058; active means well fitted curve in the direction sought with a large enough effect in the signal ratio, not every such curve was filed as active; the % refers to the signal ratio; further: series mostly up to about 38 µM; 0% is about no effect). In a few lines:
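TR-FRET read (Ch1/Ch2 ratio) of soluble extracellular CD47 and Avi-biotinylated SIRPalpha domains in PBS pH 7.4 with 0.05% IGEPAL; 7-point compound titration. Sequential 30 min room-temperature steps; non-biotinylated SIRPalpha as control inhibitor.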

The target is the same in test [6]. As to the kind of experiment: CD47-SIRPalpha protein protein interaction - Alpha assay qHTS validation (AID 1347059).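 Further: bead proximity luminescence from CD47 binding SIRPalpha after compound preincubation with SIRPalpha; on the % scale 0 is the no-effect control and ±100 the full control effect.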 A digest of the protocol:
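Soluble extracellular domains: Avi-tag biotinylated SIRPalpha (25 nM) preincubated 30 min RT with compound, then 6His-CD47 (12.5 nM) 30 min; Ni-NTA acceptor and streptavidin donor beads (10 ug/mL) 30 min, AlphaScreen read. PBS pH 7.4, 0.05% IGEPAL.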

The target in test [7] is Parathyroid hormone/parathyroid hormone-related peptide receptor (Homo sapiens) (UniProt Q03431). As to the kind of experiment: qHTS for PTHR1 Agonists: Optimization Screen against the NCGC LOPAC library (AID 1347079).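 Further: GloSensor cAMP luminescence in HEK-293 GP2 cells expressing human PTHR1 with IBMX; 0% is about no effect.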 A digest of the protocol:
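Compounds were tested across a qHTS titration. PTHR1-expressing GP2 cells report cAMP rises via GloSensor luminescence after 1 hr compound exposure at 37C with IBMX present.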

Test [8] can be described thus: qHTS of pediatric cancer cell lines to identify multiple opportunities for drug repurposing: Primary screen for TC32 cells (AID 1347089). Further: on the % scale 0 is the no-effect control and ±100 the full control effect; nearly all actives have a fitted effect of over 60% in size. In a few lines:
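In the primary qHTS, MIPE compounds were tested at 11 concentrations (0.78 nM to 46 µM) and NPC compounds at 8 (0.59 nM to 46 µM) on TC32 cells for 48 h. CellTiter-Glo luminescence gave viability.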

Test [9] in a line: qHTS of pediatric cancer cell lines to identify multiple opportunities for drug repurposing: Primary screen for DAOY cells (AID 1347090).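 Further: series mostly up to about 46 µM; plate controls were DMSO for no effect and bortezomib for full effect; nearly all actives have a fitted effect of over 55% in size.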 A digest of the protocol: (§1)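 Eight- or eleven-point concentration series, 48 h treatment at 37 degrees C in growth media; readout CellTiter-Glo luminescence. Potency and efficacy were taken from the concentration-response curves.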
The nature of test [10]: qHTS of pediatric cancer cell lines to identify multiple opportunities for drug repurposing: Primary screen for SJ-GBM2 cells (AID 1347091).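 Further: plate controls were DMSO neutral control for no effect and bortezomib for full effect.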 A digest of the protocol:
as §1

Test [11] can be described thus: qHTS of pediatric cancer cell lines to identify multiple opportunities for drug repurposing: Primary screen for A673 cells (AID 1347092). Further: on the % scale 0 is the no-effect control and ±100 the full control effect; nearly all actives have a fitted effect of over 45% in size. A digest of the protocol: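 48 h compound exposure, A673, 500-1,000 cells/well, 37 degrees C/5% CO2. MIPE: 11-point, 0.78 nM-46 µM; NPC: 8-point, 0.59 nM-46 µM (final). Readout CellTiter-Glo luminescence after 15 min RT.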
Test [12] can be described thus: qHTS of pediatric cancer cell lines to identify multiple opportunities for drug repurposing: Primary screen for SK-N-MC cells (AID 1347093). Further: potency means the concentration at half of the fitted maximal effect.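 On activity change, negative = cytotoxic: series mostly up to about 46 µM; plate controls were DMSO neutral control for no effect and bortezomib for full effect.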 In a few lines:
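Metabolically active cells were quantified by ATP-dependent luminescence (CellTiter-Glo, 15 min at room temperature) following 48 h treatment. Cells had been plated at 500-1,000 per well and settled for 5 h beforehand.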

Test [13] is described as follows: qHTS of pediatric cancer cell lines to identify multiple opportunities for drug repurposing: Primary screen for BT-37 cells (AID 1347094).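 Further: series mostly up to about 57 µM; plate controls were DMSO for no effect and bortezomib for full effect.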 A digest of the protocol: (§2)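 Plated cells (500-1,000 per well, growth media) were allowed to settle for 5 hours, treated with compound dilutions for 48 hours, then lysed with CellTiter-Glo for 15 min at room temperature before luminescence reading.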

Test [14] is described as follows: qHTS of pediatric cancer cell lines to identify multiple opportunities for drug repurposing: Primary screen for NB-EBc1 cells (AID 1347095).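 Further: plate controls were DMSO neutral control for no effect and bortezomib for full effect.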 A digest of the protocol: as §2
A short description of test [15]: qHTS of pediatric cancer cell lines to identify multiple opportunities for drug repurposing: Primary screen for U-2 OS cells (AID 1347096).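 Further: plate controls were DMSO wells for no effect and bortezomib positive control wells for full effect; nearly all actives have a fitted effect of over 50% in size.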 In a few lines:
(§3)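 Cells (500-1,000/well) in growth media were settled 5 h at 37 degrees C, then given compounds for 48 h. Viability was read as CellTiter-Glo luminescence. Primary runs used MIPE at 11 points (0.78 nM-46 µM) and NPC at 8 points (0.59 nM-46 µM); follow-ups used 11 points.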

Test [16] can be described thus: qHTS of pediatric cancer cell lines to identify multiple opportunities for drug repurposing: Primary screen for SK-N-SH cells (AID 1347098).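 Further: DMSO served as neutral control and bortezomib at 2.3 µM as positive control; on the % scale 0 is the no-effect control and ±100 the full control effect; nearly all actives have a fitted effect of over 65% in size.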 A digest of the protocol: (§4)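 Cells (500-1,000/well) rested 5 h, then received compounds for 48 h; metabolically active cells were measured by CellTiter-Glo luminescence. Final concentrations spanned up to 46 µM (MIPE, 11-point) or 0.59 nM-46 µM (NPC, 8-point) in primary screens, 11-point in follow-ups.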

The nature of test [17]: qHTS of pediatric cancer cell lines to identify multiple opportunities for drug repurposing: Primary screen for NB1643 cells (AID 1347099).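 Further: plate controls were DMSO neutral control for no effect and bortezomib positive control for full effect; nearly all actives have a fitted effect of over 50% in size.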 A digest of the protocol:
as §2

Test [18] is described as follows: qHTS of pediatric cancer cell lines to identify multiple opportunities for drug repurposing: Primary screen for LAN-5 cells (AID 1347100).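 Further: plate controls were DMSO neutral control for no effect and bortezomib positive control for full effect.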 A digest of the protocol:
as §3

A short description of test [19]: qHTS of pediatric cancer cell lines to identify multiple opportunities for drug repurposing: Primary screen for BT-12 cells (AID 1347101).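 Further: plate controls were DMSO for no effect and bortezomib positive control for full effect; nearly all actives have a fitted effect of over 25% in size.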 A digest of the protocol:
as §4

Test [20] in a line: qHTS of pediatric cancer cell lines to identify multiple opportunities for drug repurposing: Primary screen for Saos-2 cells (AID 1347097). Further: on the % scale 0 is the no-effect control and ±100 the full control effect; nearly all actives have a fitted effect of over 40% in size. In a few lines:
as §2

A number with no mark means an inactive call. Inconclusive results are not listed. Calls of active or inactive are those of the source. Unless noted, the call rests on the fitted dose curve; in most records, active means well fitted curve in the direction sought with a large enough effect; inconclusive means small, poorly fitted or top-dose-only effect, or another doubt; inactive means no such curve, though single readings can be large; an effect the other way counts as inactive or inconclusive.

Chain of Atrial natriuretic peptide receptor 1 (Homo sapiens) (P16066 whole entry, looked up): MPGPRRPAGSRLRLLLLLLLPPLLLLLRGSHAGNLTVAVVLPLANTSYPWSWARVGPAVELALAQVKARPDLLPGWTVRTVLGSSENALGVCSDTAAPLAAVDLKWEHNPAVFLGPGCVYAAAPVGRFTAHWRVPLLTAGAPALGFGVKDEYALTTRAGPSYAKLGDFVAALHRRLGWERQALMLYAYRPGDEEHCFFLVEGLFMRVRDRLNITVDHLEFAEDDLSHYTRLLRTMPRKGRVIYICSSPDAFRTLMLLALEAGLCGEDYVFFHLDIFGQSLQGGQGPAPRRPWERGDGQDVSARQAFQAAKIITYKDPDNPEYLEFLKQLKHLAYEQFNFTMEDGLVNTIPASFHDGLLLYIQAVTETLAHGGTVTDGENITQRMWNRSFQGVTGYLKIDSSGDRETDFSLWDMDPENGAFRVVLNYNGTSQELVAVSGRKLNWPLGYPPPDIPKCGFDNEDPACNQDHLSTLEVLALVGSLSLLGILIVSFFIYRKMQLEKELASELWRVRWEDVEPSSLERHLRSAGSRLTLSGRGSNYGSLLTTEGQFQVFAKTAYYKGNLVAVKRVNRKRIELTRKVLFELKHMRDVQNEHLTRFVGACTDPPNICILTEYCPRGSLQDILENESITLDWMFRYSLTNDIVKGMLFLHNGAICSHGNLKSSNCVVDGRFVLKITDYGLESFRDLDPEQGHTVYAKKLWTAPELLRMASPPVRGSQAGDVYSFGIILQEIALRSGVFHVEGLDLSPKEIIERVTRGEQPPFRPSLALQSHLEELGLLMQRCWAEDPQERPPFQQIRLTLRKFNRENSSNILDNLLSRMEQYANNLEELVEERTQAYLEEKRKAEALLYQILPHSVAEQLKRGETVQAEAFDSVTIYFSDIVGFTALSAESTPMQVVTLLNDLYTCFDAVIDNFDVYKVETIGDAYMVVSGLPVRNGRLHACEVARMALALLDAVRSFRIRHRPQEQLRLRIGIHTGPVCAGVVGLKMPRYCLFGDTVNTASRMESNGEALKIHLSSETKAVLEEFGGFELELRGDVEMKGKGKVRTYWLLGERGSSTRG
T1 sequence (P78324 whole entry, looked up): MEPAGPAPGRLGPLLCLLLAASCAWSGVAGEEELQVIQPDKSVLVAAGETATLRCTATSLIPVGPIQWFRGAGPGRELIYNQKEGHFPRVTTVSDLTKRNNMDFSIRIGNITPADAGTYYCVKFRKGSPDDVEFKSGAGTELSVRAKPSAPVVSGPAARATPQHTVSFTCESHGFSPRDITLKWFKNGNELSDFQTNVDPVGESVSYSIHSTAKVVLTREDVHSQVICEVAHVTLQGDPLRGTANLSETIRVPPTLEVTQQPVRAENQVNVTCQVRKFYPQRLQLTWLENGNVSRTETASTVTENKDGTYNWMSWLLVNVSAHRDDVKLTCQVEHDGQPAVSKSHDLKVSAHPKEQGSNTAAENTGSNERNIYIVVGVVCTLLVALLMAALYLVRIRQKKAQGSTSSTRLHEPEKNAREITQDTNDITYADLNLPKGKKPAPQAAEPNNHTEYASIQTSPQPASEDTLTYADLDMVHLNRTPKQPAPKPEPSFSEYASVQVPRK
T1 sequence (Q08722 whole entry, looked up): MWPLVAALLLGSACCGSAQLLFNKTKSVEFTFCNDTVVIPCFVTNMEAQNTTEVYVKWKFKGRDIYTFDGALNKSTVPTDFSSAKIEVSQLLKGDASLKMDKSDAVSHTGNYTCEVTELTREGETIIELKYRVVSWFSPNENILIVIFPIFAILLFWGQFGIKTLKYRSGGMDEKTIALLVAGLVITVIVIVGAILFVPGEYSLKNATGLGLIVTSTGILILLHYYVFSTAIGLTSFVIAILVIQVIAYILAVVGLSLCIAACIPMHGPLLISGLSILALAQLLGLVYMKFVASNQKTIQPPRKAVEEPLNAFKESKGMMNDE
Chain of Parathyroid hormone/parathyroid hormone-related peptide receptor (Homo sapiens) (Q03431 whole entry, looked up): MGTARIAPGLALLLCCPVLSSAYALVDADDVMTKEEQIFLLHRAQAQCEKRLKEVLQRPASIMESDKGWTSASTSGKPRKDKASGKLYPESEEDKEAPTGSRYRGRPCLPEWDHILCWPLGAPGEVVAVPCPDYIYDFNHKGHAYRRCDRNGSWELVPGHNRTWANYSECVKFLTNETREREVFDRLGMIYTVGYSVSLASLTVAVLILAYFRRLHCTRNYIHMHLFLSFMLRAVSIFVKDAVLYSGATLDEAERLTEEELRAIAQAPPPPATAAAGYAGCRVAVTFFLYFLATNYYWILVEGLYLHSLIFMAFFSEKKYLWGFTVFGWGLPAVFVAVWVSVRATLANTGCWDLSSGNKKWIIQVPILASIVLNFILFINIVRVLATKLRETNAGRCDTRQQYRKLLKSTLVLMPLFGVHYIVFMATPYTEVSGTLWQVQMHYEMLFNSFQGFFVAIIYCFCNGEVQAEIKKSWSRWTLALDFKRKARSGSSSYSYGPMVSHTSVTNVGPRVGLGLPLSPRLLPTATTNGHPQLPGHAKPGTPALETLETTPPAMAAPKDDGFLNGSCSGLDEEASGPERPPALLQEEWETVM

On to `C[C@]12CC[C@@H]3c4ccc(O)cc4CC[C@H]3[C@@H]1CCC2=O`, for which the call in test [1], in [4], in test [5] and in test [6] was inactive. Besides, the Potency result in test [2], in test [3], in test [7], in test [8], in test [9] and in test [10] was “inactive” each time. Besides, the Potency entry in test [11], in test [12], in test [13], in test [14], in test [15] and in [16] was “inactive” in each case. Moreover, the Potency entry in [17] and in test [18] was “inactive” throughout.

As for `NC(N)=NCCC[C@H](N)C(=O)O`, the molecule was called inactive in test [1]. Moreover, the Potency entry in test [2], in test [3] and in test [7] was “inactive” each time. In addition, the activity change, negative = cytotoxic in [8] was 3.73% [at 4.81 µM]; in test [9], -2.71% [at 4.84 µM]; in test [10] it was 11.2% [at 4.84 µM]; in [11], 0.848% [at 4.84 µM]; in test [12], -27.1% [at 4.84 µM]; in test [13] it was 4.21% [at 6.03 µM]. Moreover, the activity change, negative = cytotoxic is 12% [at 4.84 µM] in [14]; 2.69% [at 4.84 µM] in [15]; -0.158% [at 6 µM] in test [16]; 7.96% [at 4.84 µM] in test [17]; 8.53% [at 4.84 µM] in test [18]; 1.23% [at 6.03 µM] in [19].

Take `CCN(CC)CCOC(=O)C1(C2CCCCC2)CCCCC1`: the molecule was called inactive in test [1], in [4], in [5] and in test [6]. The Potency entry in [2], in [3], in test [7], in [8], in test [9] and in [11] was “inactive” throughout. Also, the Potency result in [15], in test [17] and in [18] was “inactive” throughout.

Take `COc1ccc(Cl)cc1C(=O)NCCc1ccc(S(=O)(=O)NC(=O)NC2CCCCC2)cc1`: the outcome in [1], in test [4], in [5] and in test [6] was inactive. Moreover, the Potency entry in test [2], in test [3], in test [7], in [8], in test [9] and in test [10] was “inactive” each time. The Potency result in test [11], in test [13], in test [14], in test [15], in test [20] and in [16] was “inactive” in each case. In addition, the Potency result in test [17], in [18] and in test [19] was “inactive” each time.

With `Nc1ncnc2c1ncn2[C@@H]1O[C@H](CO)[C@@H](O)[C@H]1O`, the call in test [1], in [4], in test [5] and in [6] was inactive. In addition, the Potency result in test [2], in [3], in test [7], in [9], in [10] and in test [13] was “inactive” throughout. In addition, the Potency result in test [14], in test [15], in test [20], in [16], in test [17] and in [18] was “inactive” throughout. Moreover, the Potency result in test [19] is “inactive”.

Consider `CC1=C(/C=C/C(C)=C/C=C/C(C)=C/C(=O)O)C(C)(C)CCC1`, for which the molecule was called inactive in test [1], in [4], in [5] and in test [6]. Besides, the Potency result in test [2], in test [3], in test [7], in test [8], in test [10] and in test [11] was “inactive” in each case. In addition, the Potency result in test [13], in test [14], in [15], in [20], in [16] and in [17] was “inactive” in each case. The Potency result in [18] and in test [19] was “inactive” throughout.

As for `C[C@](N)(Cc1ccc(O)cc1)C(=O)O`, the outcome in test [1], in test [4], in test [5] and in test [6] was inactive. The Potency entry in [2], in test [3] and in test [7] was “inactive” in each case. Moreover, the activity change, negative = cytotoxic was 12.9% [at 4.81 µM] in test [8]; 11.8% [at 4.84 µM] in test [10]; 0.899% [at 6.03 µM] in test [13]; 16.2% [at 4.84 µM] in [14]; 7.56% [at 4.84 µM] in [15]; -22.2% [at 4.84 µM] in test [20]. The activity change, negative = cytotoxic in [16] was -0.998% [at 6 µM]; in test [18] it was -5.33% [at 4.84 µM]; in test [19] it was 0.753% [at 6.03 µM]. Further, the Potency in [12] is 1 nM (active).
